Reference: PubChem BioAssay (NCATS)
Calls of active or inactive are those of the source. Calls follow the shape of the dose curve; as a rule, active = well fitted activation curve with a large enough effect; inconclusive = small, poorly fitted or top-dose-only effect; inactive = no such curve, though single readings can be large or run the other way.

biological target: Cytochrome P450 3A4 (Homo sapiens) (UniProt P08684); test: qHTS Assay for Activators of Cytochrome P450 3A4 (AID 885); details: recombinant CYP3A4, Luciferin-PPXE luminescence, 60 min; series mostly up to 57.1 µM; activity change, positive = activation: at the top concentration; also: nearly all actives have a fitted effect of over 65% in size
Experimental: NIH Molecular Libraries Screening Centers Network [MLSCN]
NIH Chemical Genomics Center [NCGC]
The P450 gene superfamily is involved in the metabolism and clearance of xenobiotics. This assay used human CYP3A4 to measure the dealkylation of luciferin-6' phenylpiperazinylyl (Luciferin-PPXE; […]) to luciferin. The luciferin is then measured by luminescence after the addition of a luciferase detection reagent. Luciferin-PPXE concentration in the assay was equal to its KM for CYP3A4. Inhibitors and some substrates limit the production of luciferin, and decrease measured luminescence; activators increase the production of luciferin and luminescence.
NCGC Assay Protocol Summary:
Two uL of enzyme and substrate mix (final concentrations: 20nM CYP3A4, 25uM Luciferin-PPXE, 200mM KPO4) were dispensed into a white, solid bottom 1536-well microtiter plate. 23nL of compound was transferred by a pin tool. The plate was incubated at RT for 10 min. Two uL of an NADPH regeneration solution (Promega supplied reagent) was dispensed and the reaction was allowed to continue for 60 min at RT. Then the reaction was stopped by reconstituted luciferin detection buffer. After another 20 min of incubation the plate was read on the ViewLux (Perkin Elmer) at 60 sec exposure and 2x2 binning. This protocol was carried out with Promega-Glo reagents and further information can be found at http://www.promega.com/tbs/tb325/tb325.pdf. Data were normalized to the to AC100 inhibition (57 uM ketoconazole).
Keywords: P450, CYP2D6, Luciferase, MLSMR, MLSCN, NIH Roadmap, qHTS, NCGC
Potency is read from the fitted curve at half-maximal effect.

Cytochrome P450 3A4 (Homo sapiens), sequence (P08684 whole entry, looked up): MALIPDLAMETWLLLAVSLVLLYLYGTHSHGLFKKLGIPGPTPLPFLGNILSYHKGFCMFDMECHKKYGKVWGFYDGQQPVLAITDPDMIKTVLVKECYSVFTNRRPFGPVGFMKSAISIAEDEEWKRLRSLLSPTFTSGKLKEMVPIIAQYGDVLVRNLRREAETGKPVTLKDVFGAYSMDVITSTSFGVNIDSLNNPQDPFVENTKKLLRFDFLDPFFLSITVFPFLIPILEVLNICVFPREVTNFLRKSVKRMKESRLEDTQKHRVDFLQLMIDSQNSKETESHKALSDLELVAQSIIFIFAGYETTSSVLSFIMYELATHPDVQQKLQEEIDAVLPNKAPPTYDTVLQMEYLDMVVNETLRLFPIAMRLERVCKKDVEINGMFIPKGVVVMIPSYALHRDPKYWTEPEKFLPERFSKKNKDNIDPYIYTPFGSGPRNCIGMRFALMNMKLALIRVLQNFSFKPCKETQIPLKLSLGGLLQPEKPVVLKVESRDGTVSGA

| SMILES | activity change, positive = activation | Potency |
| --- | --- | --- |
| CN(C(=O)Cc1ccc(Cl)c(Cl)c1)[C@H](CN1CCCC1)c1ccccc1 | -80.9% (inactive) | – |
| c1ccc([C@H]2CNCc3ccccc32)cc1 | -51.7% (inactive) | – |
| COc1ccc2c3c([nH]c2c1)C(C)=NCC3 | – | inactive |
| CN(C)Cc1c[nH]c2ccccc12 | – | inactive |
| O=C(/C=C\c1ccc(Cl)cc1)N[C@@]12CCC(=O)[C@@H]3Oc4c(O)ccc5c4[C@@]31CCN(CC1CC1)[C@@H]2C5 | -48.5% (inactive) | – |
| O=c1c(O)c(-c2cc(O)c(O)c(O)c2)oc2cc(O)cc(O)c12 | -33.2% (inactive) | – |
| O=c1c2ccccc2oc2ccccc12 | -90.9% (inactive) | – |
| C=CCN1C[C@H](C)N([C@@H](c2ccccc2)c2ccc(C(=O)N(CC)CC)cc2)C[C@H]1C | -59% (inactive) | – |
| Nc1nc(OCc2ccccc2)c2[nH]cnc2n1 | -88.9% (inactive) | – |
| CN1CC(CO)=C[C@H]2c3cccc4[nH]cc(c34)C[C@H]21 | -40.2% (inactive) | – |
| Nc1nc2ccc(Cl)cc2c2nc(-c3ccco3)nn12 | -41.2% (inactive) | – |
| c1ccc(CCCCN2CCC(c3ccccc3)CC2)cc1 | – | 31.6 µM (active) |
| COC(=O)C[C@](O)(CCCC(C)(C)O)C(=O)O[C@@H]1C(OC)=C[C@]23CCCN2CCc2cc4c(cc2[C@H]13)OCO4 | -88.7% (inactive) | – |
| Clc1ccc(COC(Cn2ccnc2)c2ccc(Cl)cc2Cl)c(Cl)c1 (stereo not given) | -90.1% (inactive) | – |
| COc1ccc2ccc(=O)oc2c1CC=C(C)C | -60.8% (inactive) | – |
| COC(=O)CN1CN(c2ccccc2)C2(CCN(Cc3ccc4ccccc4c3)CC2)C1=O | -77.4% (inactive) | – |
| CN(C(=O)Cc1ccc(Cl)c(Cl)c1)[C@@H](CN1CCCC1)c1cccc(OCC(=O)O)c1 | -32.6% (inactive) | – |
| CCC(C(=O)O)C1CCC(C)C(C(C)C(O)C(C)C(=O)C(CC)C2OC3(C=CC(O)[C@@]4(CC[C@](C)(C5CC[C@@](O)(CC)C(C)O5)O4)O3)C(C)CC2C)O1 (stereo not given in full) | -52.7% (inactive) | – |
| COc1ccc2[nH]cc(C3=CCNCC3)c2c1 | -91.9% (inactive) | – |
| O=C(CCCN1CCC2(CC1)C(=O)N(Cc1cccc(F)c1)CN2c1ccccc1)c1ccc(F)cc1 | -44.8% (inactive) | – |

| SMILES | activity change, positive = activation | Potency |
| --- | --- | --- |
| CC1OC(=O)C(C(C)C)NC(=O)C(C(C)C)OC(=O)C(C(C)C)NC(=O)C(C)OC(=O)C(C(C)C)NC(=O)C(C(C)C)OC(=O)C(C(C)C)NC(=O)C(C)OC(=O)C(C(C)C)NC(=O)C(C(C)C)OC(=O)C(C(C)C)NC1=O (stereo not given) | -34.6% (inactive) | – |
| CC1CCCC(=O)CCC/C=C/c2cc(O)cc(O)c2C(=O)O1 (stereo not given) | -94.9% (inactive) | – |
| Oc1ccc2c3c1O[C@H]1c4c(c5ccccc5n4Cc4ccccc4)C[C@]4(O)[C@H](C2)N(CC2CC2)CC[C@@]314 | -61.6% (inactive) | – |
| S=C=Nc1cccc(C2(N3CCCCC3)CCCCC2)c1 | -82% (inactive) | – |
| N#CC(C#N)=Cc1ccc([N+](=O)[O-])c(O)c1 | -51.3% (inactive) | – |
| c1ccc(C[C@@H](c2ccccc2)N2CCCCC2)cc1 | -35.9% (inactive) | – |
| C=CCN1CC[C@@]23c4c5ccc(O)c4O[C@H]2/C(=N\N=C2/CC[C@@]4(O)[C@H]6Cc7ccc(O)c8c7[C@@]4(CCN6CC=C)[C@@H]2O8)CC[C@]3(O)[C@@H]1C5 | – | inactive |
| CC1(C)CCC2=C(O1)c1ccccc1C(=O)C2=O | -102% (inactive) | – |
| Cc1c(C(=O)c2ccc3ccccc3c2)c2cccc3c2n1[C@H](CN1CCOCC1)CO3 | -74.7% (inactive) | – |
| Oc1ccc(-c2nc(-c3ccc(F)cc3)c(-c3ccncc3)[nH]2)cc1 | -91.6% (inactive) | – |
| N#C/C(=C\c1ccc(O)c(O)c1)C(=O)NCCCNC(=O)/C(C#N)=C/c1ccc(O)c(O)c1 | -77.4% (inactive) | – |
| O=C1/C(=C\c2ccccc2)C[C@@]2(O)[C@H]3Cc4ccc(O)c5c4[C@@]2(CCN3CC2CC2)[C@@H]1O5 | -57.9% (inactive) | – |
| CC[C@@]1(O)C(=O)OCc2c1cc1n(c2=O)Cc2cc3cc(O)ccc3nc2-1 | -65.5% (inactive) | – |
| c1ccc(Nc2cccc3ccccc23)cc1 | -71.2% (inactive) | – |
| CC(C)[C@H](CO)Nc1nc(Nc2cccc(Cl)c2)c2ncn(C(C)C)c2n1 | -93.1% (inactive) | – |
| NC(=NCCc1ccc(I)cc1)SCCCc1cnc[nH]1 | -109% (inactive) | – |
| CC(C)COC(=O)OCN1C(=O)CN(CCN2CC(=O)N(COC(=O)OCC(C)C)C(=O)C2)CC1=O | -62.7% (inactive) | – |
| CN1CCc2cc3c(cc2C1C1OC(=O)c2c1ccc1c2OCO1)OCO3 (stereo not given) | -90% (inactive) | – |
| O=C1Nc2ccccc2C2(CCN(CCc3ccc(C(F)(F)F)cc3)CC2)O1 | – | 7.94 µM (active) |
| COc1ccc(CNC(=O)/C=C\c2ccc3[nH]cc(CCN(C)C)c3c2)cc1 | -63.1% (inactive) | – |
